Experimental data taken from PubChem BioAssay (Tox21).
Where “and” joins values, the source holds several entries; their conditions need not be identical. Identical values can stand only once. Inconclusive results are not listed. Calls of active or inactive are those of the source. Unless noted, the call rests on the fitted dose curve; in most records, active means well fitted curve in the direction sought with a large enough effect in the repeat runs; inconclusive means weak or mixed curves; inactive means no such curve, though single readings can be large; an effect the other way counts as inactive or inconclusive.

Experiments:
[1] = qHTS assay to identify small molecule agonists of the estrogen receptor alpha (ER-alpha) signaling pathway in the presence of an antagonist - cell viability counter screen (AID 1259386);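 further: series mostly up to about 92 µM; cells exposed to compounds for 22 h at 37 °C before the viability read; nearly all actives have a fitted effect of over 30% in size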
In short: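 The test measures whether compounds kill ER-alpha reporter cells (VM7Luc4E2) under antagonist co-treatment (ICI-182,780, 10.0nM). Fluorescence from CellTiter-Fluor is read after a 22hr exposure.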

[2] = target: Progesterone receptor (Homo sapiens) (UniProt P06401); test: qHTS assay to identify small molecule antagonists of the progesterone receptor (PR) signaling pathway (AID 1346795; active means well fitted inhibition curve with a large enough effect in the signal ratio in the repeat runs, not every such curve was filed as active; the % refers to the signal ratio)
Chain of Progesterone receptor (Homo sapiens) (P06401 whole entry, looked up): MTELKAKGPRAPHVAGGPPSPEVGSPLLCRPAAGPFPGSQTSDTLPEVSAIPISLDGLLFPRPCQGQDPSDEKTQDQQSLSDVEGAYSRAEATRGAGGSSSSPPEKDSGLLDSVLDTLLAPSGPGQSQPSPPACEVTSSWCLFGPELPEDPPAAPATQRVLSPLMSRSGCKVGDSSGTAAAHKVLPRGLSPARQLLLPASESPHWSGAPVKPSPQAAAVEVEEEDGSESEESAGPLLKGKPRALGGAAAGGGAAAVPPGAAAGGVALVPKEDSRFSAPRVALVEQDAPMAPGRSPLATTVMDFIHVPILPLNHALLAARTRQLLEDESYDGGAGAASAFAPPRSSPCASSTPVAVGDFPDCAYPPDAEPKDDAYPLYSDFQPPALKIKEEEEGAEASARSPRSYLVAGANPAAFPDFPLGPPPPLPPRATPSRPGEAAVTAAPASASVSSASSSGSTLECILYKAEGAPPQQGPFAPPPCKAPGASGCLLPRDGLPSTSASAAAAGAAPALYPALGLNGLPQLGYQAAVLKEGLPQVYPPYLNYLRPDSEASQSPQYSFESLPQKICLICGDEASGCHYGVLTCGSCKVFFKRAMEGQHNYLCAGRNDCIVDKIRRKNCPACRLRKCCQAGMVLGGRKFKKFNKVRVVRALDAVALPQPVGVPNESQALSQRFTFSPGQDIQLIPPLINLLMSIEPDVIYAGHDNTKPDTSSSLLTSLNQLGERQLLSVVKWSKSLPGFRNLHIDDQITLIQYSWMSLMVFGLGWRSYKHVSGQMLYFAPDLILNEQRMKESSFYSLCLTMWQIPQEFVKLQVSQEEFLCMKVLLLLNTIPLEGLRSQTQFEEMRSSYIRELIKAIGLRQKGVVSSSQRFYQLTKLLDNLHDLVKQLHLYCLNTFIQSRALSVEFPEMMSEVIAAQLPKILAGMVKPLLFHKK
In short: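 After 6 hr plating at 37C in 2% stripped-serum medium, PR-UAS-bla HEK293T cells got compounds, then 1 nM R5020. Sixteen hours later, LiveBLAzer substrate was applied for 2 hr at room temperature and fluorescence was recorded.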

[3] = qHTS assay to identify small molecule antagonists of the progesterone receptor (PR) signaling pathway - cell viability counter screen (AID 1346798); further: nearly all actives have a fitted effect of over 50% in size; further: potency means the concentration at half of the fitted maximal effect
In short: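 Viability was determined by ATP-based luminescence (CellTiter-Glo) in PR-UAS-bla HEK293T cells cultured in 2% charcoal-stripped serum and incubated 16 hr with compounds under R5020 stimulation.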

[4] = qHTS assay to identify small molecule agonists of the progesterone receptor (PR) signaling pathway - cell viability counter screen (AID 1346799; calls by dose curve; further: nearly all actives have a fitted effect of over 45% in size; further: potency means the concentration at half of the fitted maximal effect)
In short: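 Viability was scored by ATP luminescence (CellTiter-Glo, 30 min, room temperature) in the same wells used for the reporter readout, after 16 hr compound exposure of PR-UAS-bla HEK293T cells.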

[5] = qHTS assay to identify small molecule antagonists of the TGF-beta/Smad signaling pathway - cell viability counter screen (AID 1346824); further: nearly all actives have a fitted effect of over 50% in size
In short: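 SBE-bla HEK 293T cells were plated overnight at 37 C, then given compounds in DMSO plus TGF-beta1 (added as 0.25 ng/mL solution) for 5 hr. After the bla read, CellTiter-Glo was added to the same wells and luminescence read after 30 min at room temperature.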

[6] = qHTS assay to identify small molecule agonists of the TGF-beta/Smad signaling pathway - cell viability counter screen (AID 1346829); further: top concentration of the series differs between compounds; nearly all actives have a fitted effect of over 45% in size
In short: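 CellTiter-Glo luminescence readout; SBE-bla HEK 293T cells, overnight plating, compound 5 hr at 37 C/5% CO2, then bla substrate 2 hr RT, then CellTiter-Glo 30 min RT.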

[7] = qHTS assay to identify small molecule agonists of the TGF-beta/Smad signaling pathway (AID 1346859; active means well fitted activation curve with a large enough effect in the signal ratio in the repeat runs, not every such curve was filed as active; the % refers to the signal ratio; further: series mostly up to about 77 µM)
In short: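 Dual-wavelength fluorescence (460/530 nm emission) quantified beta-lactamase expression under the Smad binding element in HEK 293T cells following 5 hr compound treatment at 37 C.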

[8] = target: Thyrotropin-releasing hormone receptor (Homo sapiens) (UniProt P34981); test: qHTS assay to identify small molecule antagonists of the thyrotropin-releasing hormone receptor (TRHR) signaling pathway (AID 1346877; active means well fitted inhibition curve with a large enough effect in the repeat runs, not every such curve was filed as active; further: series mostly up to about 51 µM)
Chain of Thyrotropin-releasing hormone receptor (Homo sapiens) (P34981 whole entry, looked up): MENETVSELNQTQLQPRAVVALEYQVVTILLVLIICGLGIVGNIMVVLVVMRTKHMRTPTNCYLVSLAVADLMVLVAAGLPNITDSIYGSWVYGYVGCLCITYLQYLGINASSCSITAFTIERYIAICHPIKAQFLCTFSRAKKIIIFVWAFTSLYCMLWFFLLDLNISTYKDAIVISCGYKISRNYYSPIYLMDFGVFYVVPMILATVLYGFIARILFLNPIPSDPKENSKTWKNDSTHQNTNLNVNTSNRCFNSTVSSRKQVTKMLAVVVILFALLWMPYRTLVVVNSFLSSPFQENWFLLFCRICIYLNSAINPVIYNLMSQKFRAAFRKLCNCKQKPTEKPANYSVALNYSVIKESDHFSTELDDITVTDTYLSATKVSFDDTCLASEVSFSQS
In short: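 Overnight-plated (18 h, 37 °C) HEK293 cells expressing TRHR were dye-loaded 2 h, treated with compound, then stimulated with TRH at 1 nM final. Fluorescence intensity was captured every second for 3 min.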

[9] = target: Thyrotropin-releasing hormone receptor (Homo sapiens) (UniProt P34981); test: qHTS assay to identify small molecule agonists of the thyrotropin-releasing hormone receptor (TRHR) signaling pathway (AID 1346891; calls by dose curve;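 further: HEK293 cells expressing TRHR with calcium dye readout; series mostly up to about 58 µM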)
In short: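 Kinetic fluorescence (3 min, 1 s intervals) reported intracellular calcium after compound transfer onto TRHR-Hek293 cells pre-loaded with dye for 2 h at 37 °C.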

Measured: Potency

CC[N+]1(C)CCCC(OC(=O)C(O)(c2ccccc2)c2ccccc2)C1 (stereo not drawn)
inactive: all assays above

CCC(=O)O[C@@H]1C=C2CCC3C(CCC4(C)C3CC[C@@H]4OC(=O)CC)C2CC1 (stereo partly drawn)
not listed: [4] | [5] | [6]
inactive: all other assays above

CC(C)C1(C)N=C(c2ncccc2C(=O)O)NC1=O (stereo not drawn)
not listed: [2] | [3] | [6]
inactive: all other assays above

ClCc1ccccc1Cl
inactive: [1] | [3] | [4] | [5] | [7]

CCC(C)(C)c1ccc(O)c(C(C)(C)CC)c1
active: [3] 60.4 µM and 30.6 µM | [4] 24.3 µM
not listed: [2] | [6]
inactive: all other assays above
